Shown are actives, neighbours in structure and some others; about 7% of the full set was active somewhere.
proKLK7 act: activates the human kallikrein-7 zymogen | P49862 | purified proKLK7, EDANS-DABCYL substrate fluorescence; 100% is mature enzyme control, 0% vehicle | activation, % at 7 µM | hit rate 0.9% among 370,000 | AID 652039;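 active = activation above the mean of all tested compounds plus 3 SD, computed per campaign excluding outliers beyond control limits, cut at about 13% in these data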
rCAG RNA binder: r(CAG) repeat RNA binding | TO-PRO-1 dye displacement fluorescence | inhibition, % at 3 µM | hit rate 1.3% among 370,000 | AID 651821;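 active = inhibition above the plate cutoff, the mean of all test compounds on that plate plus 3 SD, cut at about 35% in these data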;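 also: 0% = DMSO alone and 100% = 100 µM mitoxantrone as full dye displacement; higher means more dye released from RNA so lower well fluorescence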
ADAM10 inh: ADAM10 inhibition, QFRET primary screen. O14672. recombinant ADAM10, EDANS/DABCYL FRET peptide cleavage, 3 h. inhibition, % at 7 µM. hit rate 0.62% among 370,000. AID 720582;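 active = inhibition above a per-campaign cutoff equal to the mean of compounds falling between control-based bounds plus 3 SD, cut at about 20% in these data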;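 also: 0% = DMSO wells while the 100% control is not disclosed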
NR3A LBD binder: modulates the human NR3A ligand-binding domain; NR3A LBD differential scanning fluorimetry, Tm shift; 0% = protein alone, 100% = glycine-bound protein; Tm shift relative to glycine control, % at 25 µM; hit rate 2.5% among 340,000; AID 1259313;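 active = melting temperature shift of at least 10% of the positive control shift, at one fixed dose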
ADAM17 inh: ADAM17 inhibition, QFRET primary screen. inhibition, % at 6.95 µM. hit rate 0.83% among 370,000. AID 720648. P78536. recombinant ADAM17, EDANS/DABCYL FRET peptide cleavage;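 active = inhibition above the mean of compounds lying between control limits plus 3 SD, set per campaign, cut at about 8.5% in these data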;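 also: 0% = DMSO-only wells as the low control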
AHR act: human AHR activation; P35869; AHR-responsive luciferase reporter cells, luminescence; activation, % at 5 µM; hit rate 2.5% among 320,000; AID 2796; in the data active = activation above about 47%;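 also: 0% = vehicle wells and 100% = reference agonist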
Target sequence (P35869 whole entry, looked up): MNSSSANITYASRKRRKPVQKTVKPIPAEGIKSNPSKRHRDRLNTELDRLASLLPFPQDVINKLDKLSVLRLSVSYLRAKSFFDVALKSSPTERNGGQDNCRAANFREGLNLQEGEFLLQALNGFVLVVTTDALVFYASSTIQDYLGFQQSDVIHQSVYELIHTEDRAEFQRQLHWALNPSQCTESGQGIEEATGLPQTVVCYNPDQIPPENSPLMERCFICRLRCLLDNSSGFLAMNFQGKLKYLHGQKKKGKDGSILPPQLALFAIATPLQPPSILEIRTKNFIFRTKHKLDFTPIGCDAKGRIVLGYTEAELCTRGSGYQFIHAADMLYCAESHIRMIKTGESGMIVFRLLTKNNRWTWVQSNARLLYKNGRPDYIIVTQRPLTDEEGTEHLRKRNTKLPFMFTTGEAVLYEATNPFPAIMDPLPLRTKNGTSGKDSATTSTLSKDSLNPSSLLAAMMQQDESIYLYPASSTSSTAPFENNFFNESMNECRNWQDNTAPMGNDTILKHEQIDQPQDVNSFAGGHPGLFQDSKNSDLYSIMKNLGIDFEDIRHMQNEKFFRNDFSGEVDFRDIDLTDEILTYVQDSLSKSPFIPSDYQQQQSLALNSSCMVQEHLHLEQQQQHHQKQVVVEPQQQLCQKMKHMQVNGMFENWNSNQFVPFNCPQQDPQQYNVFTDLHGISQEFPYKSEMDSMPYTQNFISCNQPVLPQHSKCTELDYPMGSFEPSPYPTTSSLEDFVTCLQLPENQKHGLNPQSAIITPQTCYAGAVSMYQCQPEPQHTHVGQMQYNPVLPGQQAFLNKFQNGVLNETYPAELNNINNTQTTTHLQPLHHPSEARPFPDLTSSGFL
rCAG bind conf: r(CAG) RNA repeat binding, confirmation. shares compounds with rCAG RNA binder. TO-PRO-1 dye displacement fluorescence. inhibition, % at 3 µM. hit rate 70% among 4,300;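 active = inhibition above a per-plate cutoff, the mean inhibition of sample wells plus 3 SD, cut at about 35% in these data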;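 also: loss of TO-PRO-1 fluorescence as compound displaces dye from 1x1 AA loop RNA; 0% = DMSO only wells and 100% = 100 µM mitoxantrone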
DNA CAG counter: counter-screen for rCAG RNA binders: DNA CAG dye complex inhibitors. shares compounds with rCAG RNA binder. inhibition, % at 3 µM. hit rate 94% among 4,300. d(CAG) DNA oligo TO-PRO-1 dye displacement, fluorescence;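 active = inhibition above its plate's cutoff, the mean test-well inhibition plus 3 SD, cut at about 4.8% in these data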;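 also: 0% = DNA dye mix with DMSO and 100% = 100 µM mitoxantrone; hits displace the dye from DNA and so lower well fluorescence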
An asterisk follows results filed as active; i = inactive; . = no result given.

SMILES | proKLK7 act | rCAG RNA binder | ADAM10 inh | NR3A LBD binder | ADAM17 inh | AHR act | rCAG bind conf | DNA CAG counter
COCCCN1C(=O)[C@H](CC(=O)NCc2cccc3ccccc23)[C@]2(C(=O)OC)CCCCC=C12 | -1 | 6 | 1 | . | 1 | . | . | .
CC(C)C[C@H](NC(=O)C1(c2ccccc2)CCN(C(=O)OC(C)(C)C)CC1)C(=O)N1CCC[C@H]1C(=O)O | 0 | 4 | -9 | 1 | 8 | -1 | . | .
Cc1ccc(S(=O)(=O)NN2C(=O)/C(=C/c3ccccn3)SC2=S)cc1 | 0 | 45* | 12 | -7 | 2 | 0 | 35* | 8.5*
Cc1cccc(S(=O)(=O)NC(=O)C2(C)CCN2C(=O)Cc2ccc(-c3ccccc3)cc2)c1 (stereo not given) | 0 | 53* | -21 | . | -4 | . | 49* | 15*
Fc1ccc(NC(=S)N/N=C/c2ccc(F)c(F)c2)cc1 | 0 | -2 | -1 | 1 | -3 | 15 | . | .
CCc1nnc(NS(=O)(=O)c2ccc(N/C=C\C(=O)c3ccc4ccccc4c3)cc2)s1 | -5 | 71* | -8 | 14* | -1 | 8 | 86* | 61*
Cc1ccc(S(=O)(=O)N2[C@@H](c3cccc(Cl)c3)C(C(=O)O)=CC[C@H]2c2ccc3c(c2)OCO3)cc1 | 1 | 67* | 6 | 1 | 1 | -1 | 69* | 31*
COCCN1C(=O)Cc2c1nc(N)c1c(N)nc(N3CCN(c4ccc(F)cc4)CC3)c(C#N)c21 | -1 | 38* | -12 | 4 | -4 | 1 | 22 | 15*
COc1ccc(NC(=O)Nc2nc3ccccc3s2)cc1 | 0 | 48* | 7 | 28* | 1 | 35 | 15 | 18*
Cc1ccc([N+](=O)[O-])cc1S(=O)(=O)Nc1ccc(-c2ccc(N3CCCC3)nn2)cc1 | 0 | 37* | 4 | 5 | 4 | 2 | 43* | 16*
C=CCN(C)CC#Cc1ccccc1C | 0 | 0 | -8 | . | -2 | . | . | .
CS(=O)(=O)Nc1ccc(C(=O)CC(=O)Nc2ccc([N+](=O)[O-])cc2)cc1 | 0 | 37* | 17 | 37* | 4 | 0 | 14 | 9.4*
Cn1c(CNc2ccc(O)cc2)nc2ccccc21 | -2 | -19 | -7 | 6 | -14 | 15 | . | .
COC(=O)[C@H](CC(C)C)N(CCCc1cn(CC2CCCCC2)nn1)S(=O)(=O)c1ccc(F)cc1Br | 0 | 1 | 14 | . | 6 | . | . | .
COc1ccc(-c2c/c(=N\c3nc(-c4ccccc4)c(C)s3)c3ccccc3o2)cc1O | 0 | 39* | 2 | 15* | -4 | 9 | 34 | 15*
Cc1ccc2nc(-c3ccc(NC(=O)COCC(=O)O)cc3)sc2c1 | -1 | 42* | i | 2 | -381 | 7 | 34 | 8.3*
O=C(O)CCCCCN1C(=O)c2ccc(C(=O)O)cc2C1=O | 0 | 3 | 5 | 0 | 0 | -1 | . | .
COc1ccc(N(CCN2C(=O)c3ccccc3C2=O)C(=O)c2cccc([N+](=O)[O-])c2)cc1 | 0 | -5 | -1 | 2 | 5 | 2 | . | .
O=C(NC(=S)Nc1ccc(Cl)c(C(=O)O)c1)c1cccc(COc2ccccc2)c1 | 0 | 71* | 12 | -3 | 3 | 1 | 67* | 30*
CC1(C(=O)NS(=O)(=O)c2ccc3ccccc3c2)CCN1C(=O)Cc1ccc(Cl)cc1Cl (stereo not given) | 0 | 52* | -1 | . | -1 | . | 54* | 18*
Cn1cnnc1SCC(=O)Nc1ncc([N+](=O)[O-])s1 | 0 | 16 | -7 | -3 | -1 | 3 | . | .
COC(=O)c1cc(C#N)c(SCc2ccccc2)nc1C | 0 | 0 | 8 | 0 | 1 | 4 | . | .
CN(Cc1ccc(F)cc1)S(=O)(=O)c1nnc(NC(=O)c2ccccc2Br)s1 | 0 | 68* | 6 | 6 | 4 | -1 | 48* | 14*
COc1cc(/C=C/c2ccc3cccc(O)c3n2)ccc1O | -1 | 20 | -41 | 1 | -8 | 5 | . | .
O=C(c1cccc(F)c1)N1CCCC(c2nc(-c3cccs3)no2)C1 (stereo not given) | 0 | 0 | -11 | . | 3 | . | . | .
SMILES | proKLK7 act | rCAG RNA binder | ADAM10 inh | NR3A LBD binder | ADAM17 inh | AHR act | rCAG bind conf | DNA CAG counter
CC(Oc1ccccc1)C(=O)Nc1cccc(-c2nc3ccccc3[nH]2)c1 (stereo not given) | 0 | 4 | -1 | -8 | 3 | 41 | . | .
CCOC(=O)C1=C(c2ccccc2)N=c2s/c(=C\c3ccco3)c(=O)n2C1c1cccs1 (stereo not given) | 1 | 44* | 3 | -4 | 2 | 0 | 29 | 20*
N#CCC[C@@H]1CC[C@]2(CCCN(C(=O)c3ccco3)C2)O1 | -1 | 1 | 1 | . | 1 | . | . | .
CCOc1ccc(S(=O)(=O)Nc2cc(NS(=O)(=O)c3ccc(OCC)cc3)cc(C(=O)O)c2)cc1 | 0 | 58* | 3 | -8 | -4 | -1 | 60* | 24*
Oc1ccc2ccccc2c1/C=C/c1ccc2c(Br)cc(Br)c(O)c2n1 | 0 | 48* | -4 | 15* | 2 | . | 50* | 32*
O=C1C=C(O)c2c(O)cc(O)c(O)c2C1=O | 0 | 56* | -9 | -3 | 1 | 0 | 20 | 5.2*
CN(CCOC(=O)CCCc1ccccc1)C1CN(Cc2cn(Cc3ccccc3F)nn2)S(=O)(=O)C1 (stereo not given) | 1 | 2 | -1 | . | 0 | . | . | .
Cc1cccc2c(N=NC(=O)c3ccc(NS(=O)(=O)c4cccs4)cc3)c(O)[nH]c12 | 0 | 42* | -11 | 2 | 2 | 17 | 72* | 30*
Cc1ccc(-n2[nH]c(C)c(C=Nc3ccc(S(=O)(=O)Nc4nccs4)cc3)c2=O)cc1C | 0 | 56* | 13 | 15* | 3 | 7 | 75* | 38*
O=C(CSc1ccc(-c2ccc3c(c2)OCO3)nn1)Nc1nccs1 | 0 | 0 | 4 | -1 | -2 | 17 | . | .
CCOC(=O)c1ccccc1NC(=O)Cc1c(C(=O)O)n(C)c2ccccc12 | 0 | 37* | 5 | -1 | -4 | 3 | 25 | 4
Cc1ccc2nc(NC(=O)c3cc(-c4ccco4)nc4ccccc34)sc2c1 | 1 | 15 | -284 | 7 | -61 | 20 | . | .
O=C(OCCN1C(=O)c2cccc3c(N4CCOCC4)ccc(c23)C1=O)c1ccccc1Cl | -30 | -5 | -255 | -8 | -85 | 3 | . | .
CCC[C@H]1[C@@H](NC(=O)NCC)CC[C@@]23CCCN2C(=O)CCC[C@@H]13 | . | . | 3 | . | 0 | . | . | .
